Source: PubChem BioAssay (EPA / NIEHS)
Several values for one entry are separate records, joined by “and”; a condition that tells them apart may be missing. Identical values can stand only once. A structure can be active in one record and inactive in another. Activity calls are given as the source filed them. How the source made its calls: active means hit-call score of the fitted dose curve at least 0.9, where 1 is the maximum; inactive means score below 0.9.

Key:
[1] = read-out: Human Leukocyte Antigen - DR isotype (HLADR), HLA-DRA (gene 3122); assay: BSK_BE3C_HLADR: BioMAP Diversity Plus: BE3C Assay for Human Leukocyte Antigen - DR isotype (HLADR) Biomarker Activity (AID 2283032); conditions: primary human bronchial epithelial cells; actives raise or lower the signal
Summary of the method: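 Signal came from an ELISA for HLA-DR in human bronchial epithelial primary cells harvested 24 h after treatment; gain- and loss-of-signal fitting used DMSO controls as reference.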

[2] = read-out: Vascular cell adhesion molecule 1 (VCAM1), VCAM1 (gene 7412); assay: BSK_4H_VCAM1: BioMAP Diversity Plus: 4H Assay for Vascular cell adhesion molecule 1 (VCAM1) Biomarker Activity (AID 2283033); conditions: primary human endothelial cells (HUVEC); actives raise or lower the signal
Summary of the method: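 Endpoint derived from bidirectional fitting against DMSO controls of VCAM-1 ELISA signal in umbilical vein endothelial cells sampled at 24 h following treatment.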

[3] = read-out: Interferon-gamma inducible Protein 10 (IP10), CXCL10 (gene 3627); assay: BSK_BE3C_IP10: BioMAP Diversity Plus: BE3C Assay for Interferon-gamma inducible Protein 10 (IP10) Biomarker Activity (AID 2283034); conditions: primary human bronchial epithelial cells; actives raise or lower the signal
Summary of the method: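 Using primary human bronchial epithelial cultures, the assay captures IP-10 by ELISA one day (24 h) after exposure. Parallel SRB staining of total protein flags overt cytotoxicity. Fits run bidirectionally relative to DMSO.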

[4] = read-out: Monokine induced gamma interferon (MIG), CXCL9 (gene 4283); assay: BSK_BE3C_MIG: BioMAP Diversity Plus: BE3C Assay for Monokine induced gamma interferon (MIG) Biomarker Activity (AID 2283035); conditions: primary human bronchial epithelial cells; actives raise or lower the signal
Summary of the method: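 ELISA read-out of MIG in human lung bronchial epithelial primary cultures, 24 h post-dosing. Bidirectional curve fit vs DMSO baseline.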

[5] = read-out: Transforming growth factor beta 1 (TGFb1), TGFB1 (gene 7040); assay: BSK_BE3C_TGFb1: BioMAP Diversity Plus: BE3C Assay for Transforming growth factor beta 1 (TGFb1) Biomarker Activity (AID 2283036); conditions: primary human bronchial epithelial cells; actives raise or lower the signal
Summary of the method: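 In this human primary bronchial epithelial system, an ELISA quantified TGF-b1 one day after dosing. Endpoint changes in either direction were fitted relative to DMSO.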

[6] = read-out: Plasminogen activator inhibitor-1 (PAI1), SERPINE1 (gene 5054); assay: BSK_BE3C_PAI1: BioMAP Diversity Plus: BE3C Assay for Plasminogen activator inhibitor-1 (PAI1) Biomarker Activity (AID 2283037); conditions: primary human bronchial epithelial cells; actives raise or lower the signal
Summary of the method: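 PAI-1 biomarker levels in treated human bronchial epithelial cells are determined by ELISA at 24 h. Both increases and decreases relative to DMSO are fitted.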

[7] = read-out: urokinase plasminogen activator (uPA), PLAU (gene 5328); assay: BSK_BE3C_uPA: BioMAP Diversity Plus: BE3C Assay for urokinase plasminogen activator (uPA) Biomarker Activity (AID 2283038); conditions: primary human bronchial epithelial cells; actives raise or lower the signal
Summary of the method: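 ELISA read-out of uPA in human lung primary bronchial epithelial cultures, 24 h post-dosing. Gain or loss of signal fitted bidirectionally relative to DMSO baseline; cytotoxicity checked in parallel cultures via SRB total protein stain.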

[8] = read-out: Urokinase-type plasminogen activator receptor (uPAR), PLAUR (gene 5329); assay: BSK_BE3C_uPAR: BioMAP Diversity Plus: BE3C Assay for Urokinase-type plasminogen activator receptor (uPAR) Biomarker Activity (AID 2283039); conditions: primary human bronchial epithelial cells; actives raise or lower the signal
Summary of the method: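 A uPAR ELISA serves as the readout, taken 24 h after treating primary human bronchial epithelial cells. Responses in either direction are fitted against DMSO, which defines baseline activity.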

[9] = read-out: Interleukin-6 (IL6), IL6 (gene 3569); assay: BSK_CASM3C_IL6: BioMAP Diversity Plus: CASM3C Assay for Interleukin-6 (IL6) Biomarker Activity for (AID 2283040); conditions: primary human coronary artery smooth muscle cells; actives raise or lower the signal
[10] = read-out: Tissue plasminogen activator (tPA), PLAT (gene 5327); assay: BSK_BE3C_tPA: BioMAP Diversity Plus: BE3C Assay for Tissue plasminogen activator (tPA) Biomarker Activity (AID 2283041); conditions: primary human bronchial epithelial cells; actives raise or lower the signal
Summary of the method: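 Bidirectional curve fitting relative to DMSO defined activity, with tPA detected by ELISA in chemically treated human bronchial epithelial primary cells at 24 hours.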

Measured: AC50

C#C[C@]1(O)CC[C@H]2[C@@H]3CCc4cc(OC)ccc4[C@H]3CC[C@@]21C
active: [1] 6.9 µM
inactive: all other assays above

C=C(C)C(=O)OCC(F)(F)C(F)(F)C(F)(F)F
not listed: [5] | [8]
inactive: all other assays above

C=C(C)C(=O)OCCC(F)(F)C(F)(F)C(F)(F)C(F)(F)C(F)(C(F)(F)F)C(F)(F)F
not listed: [5] | [8]
inactive: all other assays above

O=C(O)C(F)(F)C(F)(F)C(F)(F)C(F)(F)C(F)(F)C(F)(F)C(F)(F)C(F)(F)C(F)(F)C(F)(F)C(F)(F)C(F)(F)C(F)(F)F
not listed: [5] | [8]
inactive: all other assays above

CCCCNc1ccccc1
not listed: [8]
inactive: all other assays above

FC(F)(F)C(F)(F)CNCC(F)(F)C(F)(F)F
not listed: [5] | [8]
inactive: all other assays above

CCCCCCCCCCCCCCCC[N+](C)(C)Cc1ccccc1
active: [1] 2.19 µM | [2] 1.78 µM | [3] 2.47 µM | [4] 10 µM | [5] 20 µM | [6] 20 µM | [7] 13.2 µM | [9] 3.74 µM | [10] 7.03 µM

O[Si](c1ccccc1)(c1ccccc1)c1ccccc1
active: [2] 14.8 µM | [6] 8.71 µM
inactive: all other assays above

FC(F)(F)C(F)(F)C(F)(F)C(F)(F)C(F)(F)C(F)(F)C(F)(F)C(F)(F)CCS
not listed: [5]
inactive: all other assays above

C=C(C)C(=O)OCC(F)(F)C(F)(F)C(F)(F)C(F)(F)C(F)(F)C(F)(F)C(F)(F)F
not listed: [5]
inactive: all other assays above

N=C(N)C(F)(F)C(F)(F)C(F)(F)C(F)(F)C(F)(F)C(F)(F)C(F)(F)F
active: [1] 43.1 µM | [2] 21.1 µM and 44.1 µM | [3] 48.6 µM
inactive: [1] | [3] | [4] | [6] | [7] | [8] | [9] | [10]

O=C(O)C(F)(F)C(F)(F)C(F)(F)F
not listed: [5]
inactive: all other assays above

O=C(O)C(F)(F)C(F)(F)C(F)(F)C(F)(F)C(F)(F)C(F)(F)C(F)(F)C(F)(F)Cl
inactive: [2] | [9]
active: [1] 18.2 µM and 17.6 µM | [2] 56.8 µM | [4] 46.6 µM and 46.5 µM | [6] 18 µM and 12.2 µM | [7] 45.7 µM and 45.8 µM | [10] 30 µM and 20.4 µM

O=C(O)C(F)(F)C(F)(F)OC(F)(F)F
not listed: [5]
inactive: all other assays above

O=S(=O)(OCCOC(F)(F)F)C(F)(F)F
not listed: [5] | [8]
inactive: all other assays above

FC(F)(F)C(F)(F)C(F)(F)N(C(F)(F)C(F)(F)C(F)(F)F)C(F)(F)C(F)(F)C(F)(F)F
not listed: [5] | [8]
inactive: all other assays above

Cc1ccc(S(=O)(=O)OCC(F)(F)C(F)(F)C(F)(F)C(F)(F)C(F)(F)C(F)F)cc1
not listed: [5]
inactive: all other assays above

C=CC(=O)OCC(F)(F)C(F)(F)C(F)(F)C(F)(F)COC(=O)C=C
inactive: [6] | [8] | [9] | [10]
active: [1] 40.4 µM and 42.4 µM | [2] 25.5 µM and 24 µM | [3] 45.1 µM and 45.8 µM | [4] 44.1 µM and 46.5 µM | [7] 8.4 µM and 8.81 µM | [8] 21.5 µM | [9] 7.96 µM | [10] 8.82 µM

Oc1ccc(Nc2ccccc2)cc1
active: [2] 20 µM | [3] 3.97 µM | [5] 5.46 µM | [6] 7.39 µM
inactive: all other assays above

NC(=O)C(F)(F)C(F)(F)C(F)(F)C(F)(F)F
active: [6] 4.8 µM
inactive: [1] | [2] | [3] | [4] | [6] | [7] | [9] | [10]

OCCCC(F)(F)C(F)(F)C(F)(F)F
not listed: [5]
inactive: all other assays above

C=CC/C=C/C/C=C/C/C=C/C
not listed: [8]
inactive: all other assays above

CO[Si](OC)(c1ccccc1)c1ccccc1
active: [9] 31.5 µM
not listed: [3]
inactive: all other assays above

CCCCC(CC)COP(=O)(O)OCC(CC)CCCC (stereo not drawn)
inactive: [2] | [7] | [9]
active: [1] 29.3 µM and 31.6 µM | [3] 32 µM and 31.2 µM | [4] 32.8 µM and 29.5 µM | [6] 16.2 µM and 20 µM | [10] 25.9 µM and 14.4 µM

CCCCCCOC(=O)c1ccccc1O
active: [2] 43.2 µM and 42.5 µM
not listed: [5] | [8]
inactive: all other assays above

OCC(F)(F)C(F)(F)C(F)(F)C(F)(F)C(F)(F)C(F)(F)F
active: [1] 41.7 µM | [4] 45.1 µM and 54.8 µM
inactive: [1] | [2] | [6] | [7] | [8] | [9] | [10]

FC(F)(F)C(F)(F)C(F)(F)C(F)(F)C(F)(F)CCI
not listed: [5]
inactive: all other assays above

CCc1ccc(C(c2ccc(CC)cc2)C(Cl)Cl)cc1
active: [1] 13.6 µM | [2] 28.5 µM | [3] 20 µM | [6] 20 µM | [10] 14.1 µM
inactive: [4] | [5] | [7] | [8] | [9]

CC(=O)Nc1ccc(N=Nc2cc(C)ccc2O)cc1
active: [3] 29.7 µM
not listed: [8]
inactive: all other assays above

O=C(O)C(F)(OC(F)(F)C(F)(OC(F)(F)C(F)(OC(F)(F)C(F)(F)C(F)(F)F)C(F)(F)F)C(F)(F)F)C(F)(F)F (stereo not drawn)
not listed: [5] | [8]
inactive: all other assays above

FC(F)(I)C(F)(F)C(F)(F)C(F)(F)I
inactive: [4] | [6] | [7] | [10]
active: [1] 49.2 µM and 46.2 µM and 46.8 µM | [2] 22.9 µM and 53.8 µM and 54.1 µM | [4] 48.9 µM | [6] 50.8 µM | [9] 45.6 µM and 44.9 µM and 30 µM | [10] 46.5 µM and 43.2 µM

CCCCCCCCC(F)(F)C(F)(F)C(F)(F)C(F)(F)C(F)(F)C(F)(F)F
not listed: [5]
inactive: all other assays above

CCc1c(Br)c(Br)c(Br)c(Br)c1Br
inactive: all assays above

O=C(O)C(F)(F)C(F)(F)C(F)F
not listed: [5] | [8]
inactive: all other assays above

O=P(O)(O)OCCC(F)(F)C(F)(F)C(F)(F)C(F)(F)C(F)(F)C(F)(F)F
active: [2] 6.01 µM | [10] 3.64 µM
inactive: [1] | [2] | [3] | [4] | [6] | [7] | [9] | [10]

FC(F)(F)C(F)(F)C(F)(F)CI
not listed: [3] | [5] | [8]
inactive: all other assays above
